Sampled rows, rich in hits. Any-hit rate of the full collection: about 6.7%.
BoNT A protease – blocks Botulinum neurotoxin A light chain protease. multiplex microsphere protease substrate cleavage, flow cytometry. inhibition, % at 10 µM. 0.17% of 360,000 active; also: plate controls were buffer without enzyme for full effect and enzyme alone for no effect
Mtb FBA inh – Mtb fructose-bisphosphate aldolase inhibition | P9WQA3 | purified M. tuberculosis FBA, fluorescence read-out | inhibition, % at 1 µM | 2.3% of 360,000 active; in the data active = inhibition above about 27%;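 also: 0% = vehicle and 100% = reference inhibitor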
Target sequence (P9WQA3 whole entry, looked up): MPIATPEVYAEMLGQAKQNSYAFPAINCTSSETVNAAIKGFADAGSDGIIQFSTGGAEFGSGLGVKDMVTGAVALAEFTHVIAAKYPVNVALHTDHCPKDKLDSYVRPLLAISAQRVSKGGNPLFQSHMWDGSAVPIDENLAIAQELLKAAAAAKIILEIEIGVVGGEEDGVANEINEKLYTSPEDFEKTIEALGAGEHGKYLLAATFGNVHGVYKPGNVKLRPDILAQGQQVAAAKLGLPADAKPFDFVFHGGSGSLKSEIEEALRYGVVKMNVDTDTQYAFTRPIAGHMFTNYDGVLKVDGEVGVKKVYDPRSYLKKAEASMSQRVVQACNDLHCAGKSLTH
BoNT-F LC inh – BoNT F light chain protease inhibition. Multiplex microsphere protease cleavage assay, flow cytometry. inhibition, % at 10 µM. 0.22% of 360,000 active. AID 588497; in the data active = inhibition above about 35%, passing the limit was not always enough; inconclusive = no clear call, values can overlap the other calls; also: plate controls were buffer without enzyme for full effect and enzyme alone for no effect
GDH-TPI inh – GDH-TPI coupled enzyme inhibition counter-screen. GDH-TPI coupled enzyme counterscreen, NADH absorbance. inhibition, % at 4.8 µM. 1.2% of 360,000 active; in the data active = inhibition above about 30%;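 also: 0% = DMSO wells and 100% = wells lacking the enzyme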
Bead autofluor – flagged as autofluorescent in microsphere protease counterscreen. 3.1% of 360,000 active. compound autofluorescence counterscreen, microsphere flow cytometry; active compounds read high. fluorescence intensity (no concentration beside the values). AID 624483; in the data active = fluorescence intensity above about 16000; inconclusive = no clear call, values can overlap the other calls
Anthrax LF inh2 – blocks Bacillus anthracis lethal factor protease | P15917 | multiplex microsphere protease cleavage assay, LF | inhibition, % at 10 µM | 0.12% of 360,000 active | AID 588501; also: plate controls were buffer without enzyme for full effect and enzyme alone for no effect
* marks the source's active call; other numbers are inactive results; ? = inconclusive; nt = no result given; + = active, no number. Rule as the data show it, unless noted: active = inhibition above about 30%; inconclusive = no clear call, values can overlap the other calls; inactive = below that.

SMILES	BoNT A protease	Mtb FBA inh	BoNT-F LC inh	GDH-TPI inh	Bead autofluor	Anthrax LF inh2
O=C(COC(=O)COc1ccccc1)Nc1ccc(Cl)cn1	0.5	0.2	?	1.1	5639	0.8
Cc1ccc2cc(C#N)c(N3CCCN(C(=O)C4CCCO4)CC3)nc2c1C (stereo not drawn)	13.0	9.2	10.2	12.1	16171*	12.7
COC(=O)C1[C@H]2C(=O)N(Cc3cccs3)C[C@]23C=C[C@H]1O3 (stereo partly drawn)	-1.3	1.4	-2.6	8.6	23081*	-0.6
COc1ccc(-c2cc(-c3ccc(O)cc3)nc(N)c2C#N)cc1	0.2	48.7*	?	3.5	3913	-1.9
CCOC(=O)C1CCN(C(=O)CSCCSCC(=O)N2CCC(C(=O)OCC)CC2)CC1	-1.1	2.3	-0.8	-0.6	3376	0.8
N#Cc1ccccc1OCC(=O)Nc1cccc(S(=O)(=O)N2CCCC2)c1	-0.4	2.0	-7.5	-0.7	9029	-7.0
CC(=O)c1ccc(-c2ccc(C(=O)NCC3CCCO3)o2)cc1 (stereo not drawn)	1.0	+	0.2	16.8	5082	7.2
O=C1c2ccccc2NC(c2c(Cl)cccc2Cl)N1Cc1ccccc1 (stereo not drawn)	-0.2	25.6	5.4	1.7	2210	-2.9
O=C1C=C(c2cccc3c2oc2ccccc23)CCC1	0.3	0.6	-5.9	2.8	4330	-7.0
COC(=O)COc1cccc(NC(=O)c2cc(OC)cc(OC)c2)c1	-2.1	-0.4	-6.2	-3.5	6879	-7.2
COCCCn1c(SCC(=O)N2CCCC(C)C2)nnc1-c1ccco1 (stereo not drawn)	-3.4	-0.2	0.7	-6.2	21046*	1.9
N#Cc1nc(-c2ccccc2)oc1N1CCC(C(N)=O)CC1	-2.9	+	?	15.2	3966	-4.0
O=C(Nc1ccccc1[N+](=O)[O-])C1=C(O)CCn2c1nc1ccccc12	2.2	1.0	5.8	39.2*	8697	-4.0
COCCNC(=O)/C(C#N)=C/c1c(N2CCN(c3ccccc3)CC2)nc2ccccn2c1=O	-0.8	16.1	-4.6	12.1	3473	-4.8
CCC(CC)c1nn2c(N)c(/C=C3\C=Nc4ccccc43)c(=O)nc2s1	nt	+	nt	18.6	nt	nt
CCOc1cccc2sc(N(CCN(C)C)C(=O)/C=C/c3cccs3)nc12	1.7	-6.2	6.9	4.3	5118	-4.2
CC(C(=O)N1CCCCC1)N(C)CC(=O)Nc1ccc(Cl)cc1 (stereo not drawn)	0.0	-0.7	-5.4	-2.8	4395	-3.4
COc1ccccc1CNC(=O)C(=O)NCCC1CCCCN1S(=O)(=O)c1cccs1 (stereo not drawn)	1.7	10.1	2.1	-4.5	5621	2.9
CCC(=O)c1ccc(OCC(O)CN2CCN(c3ccc(F)cc3)CC2)cc1 (stereo not drawn)	2.7	-2.2	4.9	-15.2	19445*	-2.4
COc1ccc(S(=O)(=O)N(CC(=O)NC(C)C)Cc2ccccc2)cc1	-0.5	-1.0	6.4	0.4	7545	-0.8
O=C(NC12CC3CC(CC(C3)C1)C2)c1ccc(=O)oc1	-0.3	-2.2	-10.6	18.6	2233	-1.5
Cc1cc(C)c(OCCN2CCCC2)c(Cl)c1	nt	0.3	nt	10.0	nt	nt
COc1ccccc1OCCn1cc(/C=N/NC(=O)c2ccncc2)c2ccccc21	-1.5	-1.0	?	53.7*	4119	12.5
CSc1ccc(/C=N/n2c(C)cc(C)cc2=O)cc1	?	0.1	-4.6	32.5*	23602*	0.1
CCC(=O)N1CCN(c2ccc(Cl)cc2NC(=O)c2ccc3c(c2)OCCO3)CC1	-0.4	-0.2	-1.7	1.7	9469	-13.7
SMILES	BoNT A protease	Mtb FBA inh	BoNT-F LC inh	GDH-TPI inh	Bead autofluor	Anthrax LF inh2
CC(C)(C)c1nnc(NC(=O)c2cccs2)s1	-2.4	-0.1	-6.6	8.4	4578	-3.3
Cc1nc2ncnn2c(C)c1CCC(=O)Nc1csc(N)n1	?	-1.1	2.8	1.8	18816*	-15.1
COc1ccccc1Nc1nc(NCCCN(C)C)nc(N)c1[N+](=O)[O-]	0.2	0.0	1.1	38.2*	6395	-2.7
COc1ccc(C(=O)COC(=O)c2ccc3c(c2)NC(=O)CS3)c(OC)c1	5.0	0.7	9.6	-5.0	?	-1.5
O=C(CCNC(=O)c1ccc(Br)o1)NCc1ccccn1	-4.6	0.7	-5.2	-4.9	24852*	-3.6
CCOc1ccccc1Nc1nnc(SCC(=O)N2CCCC2)s1	-0.1	-2.0	-2.3	-5.5	8546	-8.0
O=C(CCCCCN1C(=O)c2ccccc2C1=O)Nc1nccs1	1.9	0.0	2.4	8.9	21980*	0.7

Screening results as filed in PubChem BioAssay.
